Test results reported in PubChem BioAssay (NCATS).
Values without a mark were called inactive. Records with an inconclusive call do not appear. Entries that show only a call come without a potency. Activity calls are given as the source filed them. Calls come from the whole dose curve; as a rule, active = well fitted inhibition curve with a large enough effect; inconclusive = small, poorly fitted or top-dose-only effect; inactive = no such curve, though single readings can be large or run the other way.

Assay: qHTS assay for measurement of the activity of small molecule inhibitors on Zika virus induced Caspase-3 activity in human iPSC derived neural progenitor cells (hNPCs) (AID 1224857); note: nearly all actives have a fitted effect of over 65% in size; note: potency is the fitted concentration of half-maximal effect
Conditions: hNPCs ZIKV-induced caspase-3/7, Caspase-Glo luminescence, 6 h; series mostly up to 45.7 µM; activity change, negative = inhibition: at the top concentration
In short: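 hNPCs seeded 350 cells/well, cultured 16–20 h; compounds added 1 h before ZIKV (2 FFU/cell), 37 C 6 h. Caspase-Glo 3/7 luminescence after 30 min RT; % inhibition from induction scaled to uninfected (0%) and infected (100%) wells.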

SMILES | activity change, negative = inhibition | Potency
CC(C)(N)Cc1ccc(Cl)cc1 | 14.1% | 
CNC(=O)c1ccc(N2C(=S)N(c3ccc(C#N)c(C(F)(F)F)c3)C(=O)C23CCC3)cc1F | 60.3% | 
COC[C@H]1OC(=O)c2coc3c2[C@@]1(C)C1=C(C3=O)C2CCC(=O)[C@@]2(C)C[C@H]1OC(C)=O (stereo partly specified) | 77.8% | 
CCn1cc(C(=O)O)c(=O)c2ccc(C)nc21 |  | inactive
Oc1ccc(Cl)cc1Cc1ccccc1 |  | inactive
COC[C@@H](NC(C)=O)C(=O)NCc1ccccc1 | 12.3% | 
Cc1ncc(CNC(=O)N(CCCl)N=O)c(N)n1 |  | inactive
O=c1oc2ccccc2c(O)c1C(CC(O)c1ccc(-c2ccc(Br)cc2)cc1)c1ccccc1 (stereo unspecified) | -15.1% | 
c1ccc2c(c1)Nc1ccccc1S2 |  | inactive
CNCC(O)c1ccc(O)cc1 (stereo unspecified) |  | inactive
C[C@]12CCC(=O)C(O)=C1CC[C@@H]1[C@@H]2CC[C@]2(C)C(=O)CC[C@@H]12 | -0.529% | 
c1ccc(C2CC2)c(OCC2=NCCN2)c1 |  | inactive
NCCc1cc(O)c(O)cc1O | -5.24% | 
OCCOc1ccccc1 | 9.07% | 
CN(C)CCc1ccc(O)cc1 |  | inactive
COC1(CS(=O)c2ccccc2)CCN(CCc2c[nH]c3ccc(F)cc23)CC1 (stereo unspecified) |  | 20.9 µM (active)
NN=C(N)N |  | inactive
COc1ccc(C(=O)c2c(C)n(CCN3CCOCC3)c3ccccc23)cc1 |  | inactive
C=C(C)[C@H]1Cc2c(ccc3c2O[C@@H]2COc4cc(OC)c(OC)cc4[C@@H]2C3=O)O1 |  | inactive
NCC(O)c1ccc(O)cc1 (stereo unspecified) |  | inactive
O=C(O)c1ccc2[nH]cc(CCCCN3CC=C(c4ccccc4)CC3)c2c1 | -5.36% | 
Fc1ccc(C(OCCN2CCN(CCCc3ccccc3)CC2)c2ccc(F)cc2)cc1 |  | inactive
NP(N)(=O)NC(=O)c1ccc(F)cc1 | 5.16% | 
CC(=O)Nc1cc([As](=O)(O)O)ccc1O | -2% | 
CC(C)=CCOc1c2occc2cc2ccc(=O)oc12 |  | inactive
Cn1cc(C2=C(c3cn(C4CCN(Cc5ccccn5)CC4)c4ccccc34)C(=O)NC2=O)c2ccccc21 |  | inactive
O=[N+]([O-])c1cc([As](=O)(O)O)ccc1O | 17.5% | 
N#CC(C#N)=Cc1ccc(O)c(O)c1 |  | inactive
Oc1cc(Cl)ccc1Oc1ccc(Cl)cc1Cl |  | inactive

Assay: qHTS assay for measurement of the activity of small molecule inhibitors on Zika virus induced Caspase-3 activity in human astrocytoma cells (AID 1224859)
Conditions: SNB-19 ZIKV-induced caspase-3/7, luminescence, 6 h; series mostly up to 45.7 µM; activity change, negative = inhibition: at the top concentration
In short: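 Luminescence read-out (Caspase-Glo 3/7, 30 min RT) of caspase activity in SNB-19 cells infected 6 h with ZIKV, 2 FFU/cell, after 1 h compound pretreatment; % inhibition from induction normalised to uninfected (0%) and infected (100%) wells.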

SMILES | outcome | activity change, negative = inhibition
O=c1[nH]c2ccccc2n1CCCN1CCC(n2c(=O)[nH]c3cc(Cl)ccc32)CC1 | inactive | 
C[C@@H]1O[C@@H](O[C@H]2C[C@@H](O)[C@]3(CO)[C@H]4[C@H](O)C[C@]5(C)[C@@H](C6=CC(=O)OC6)CC[C@]5(O)[C@@H]4CC[C@]3(O)C2)[C@H](O)[C@H](O)[C@H]1O | inactive | 
CC(C)(N)Cc1ccc(Cl)cc1 |  | 1.7%
CNC(=O)c1ccc(N2C(=S)N(c3ccc(C#N)c(C(F)(F)F)c3)C(=O)C23CCC3)cc1F |  | 0.0293%
COC[C@H]1OC(=O)c2coc3c2[C@@]1(C)C1=C(C3=O)C2CCC(=O)[C@@]2(C)C[C@H]1OC(C)=O (stereo partly specified) |  | 107%
Cc1cccc(C)c1NC(=O)CN1CCCC1=O | inactive | 
Oc1ccc(Cl)cc1Cc1ccccc1 | inactive | 
COC[C@@H](NC(C)=O)C(=O)NCc1ccccc1 |  | -2.06%
Cc1ncc(CNC(=O)N(CCCl)N=O)c(N)n1 | inactive | 
O=c1oc2ccccc2c(O)c1C(CC(O)c1ccc(-c2ccc(Br)cc2)cc1)c1ccccc1 (stereo unspecified) |  | -4.36%
c1ccc2c(c1)Nc1ccccc1S2 | inactive | 
CNCC(O)c1ccc(O)cc1 (stereo unspecified) | inactive | 
C[C@]12CCC(=O)C(O)=C1CC[C@@H]1[C@@H]2CC[C@]2(C)C(=O)CC[C@@H]12 | inactive | 
c1ccc(C2CC2)c(OCC2=NCCN2)c1 | inactive | 
NCCc1cc(O)c(O)cc1O |  | -6.39%
OCCOc1ccccc1 |  | 14.2%
CN(C)CCc1ccc(O)cc1 | inactive | 
C[C@@H]1[C@@H](C(=O)C[C@H]2O[C@@H]3O[C@]4(C)CC[C@@H]5[C@H](C)CC[C@@H]([C@H]2C)[C@@]35OO4)O[C@@H]2O[C@]3(C)CC[C@H]4[C@H](C)CC[C@@H]1[C@@]24OO3 |  | -1.28%
COC1(CS(=O)c2ccccc2)CCN(CCc2c[nH]c3ccc(F)cc23)CC1 (stereo unspecified) |  | -7.47%

SMILES | outcome | activity change, negative = inhibition
NN=C(N)N | inactive | 
COc1ccc(C(=O)c2c(C)n(CCN3CCOCC3)c3ccccc23)cc1 | inactive | 
C=C(C)[C@H]1Cc2c(ccc3c2O[C@@H]2COc4cc(OC)c(OC)cc4[C@@H]2C3=O)O1 | inactive | 
Cc1sc2c(c1C)C(c1ccc(Cl)cc1)=N[C@@H](CC(=O)OC(C)(C)C)c1nnc(C)n1-2 |  | 6.39%
NCC(O)c1ccc(O)cc1 (stereo unspecified) | inactive | 
O=C(O)c1ccc2[nH]cc(CCCCN3CC=C(c4ccccc4)CC3)c2c1 |  | -6.4%
Fc1ccc(C(OCCN2CCN(CCCc3ccccc3)CC2)c2ccc(F)cc2)cc1 | inactive | 
NP(N)(=O)NC(=O)c1ccc(F)cc1 |  | 8.33%
CC(=O)Nc1cc([As](=O)(O)O)ccc1O |  | -2.83%
CC(C)=CCOc1c2occc2cc2ccc(=O)oc12 | inactive | 
Cn1cc(C2=C(c3cn(C4CCN(Cc5ccccn5)CC4)c4ccccc34)C(=O)NC2=O)c2ccccc21 | inactive | 
O=[N+]([O-])c1cc([As](=O)(O)O)ccc1O |  | -0.67%
O=C(O)C(=O)c1cn(Cc2ccccc2)c2ccc(-c3ccc(OC(F)(F)F)cc3)cc12 |  | 21.1%
N#CC(C#N)=Cc1ccc(O)c(O)c1 | inactive | 
CNC(=O)N1N=C(c2ccc(N)cc2)c2cc3c(cc2CC1C)OCO3 (stereo unspecified) |  | 30.3%
CC(O)(CS(=O)(=O)c1ccc(F)cc1)C(=O)Nc1ccc(C#N)c(C(F)(F)F)c1 (stereo unspecified) | inactive | 
Oc1cc(Cl)ccc1Oc1ccc(Cl)cc1Cl | inactive | 
COc1ccc2c(c1OC)CN1CCc3cc4c(cc3C1C2)OCO4 (stereo unspecified) | inactive | 
